Assay results published in PubChem BioAssay (Tox21).
“And” between values parts separate entries of the source, which are not always exact repeats. Equal entries are not always repeated. Records with an inconclusive call do not appear. The source made the active and inactive calls. Unless noted, calls come from the whole dose curve; as a rule, active = well fitted curve in the direction sought with a large enough effect in the repeat runs; inconclusive = weak or mixed curves; inactive = no such curve, though single readings can be large; an effect the other way counts as inactive or inconclusive.

Tests used:
[1] = Caspase-3/7 induction in HepG2 cells by small molecules, qHTS assay (AID 1346978); note: nearly all actives have a fitted effect of over 15% in size
In short: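 Wild-type HepG2 cells, 2,000/well, settled 5 hr at 37 C and 5% CO2, then compound-treated for 17 hr; caspase-3/7 activity read by luminescent Caspase-Glo 3/7 after 30 min at room temperature.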

[2] = Caspase-3/7 induction in CHO-K1 cells by small molecules, qHTS assay (AID 1346980); note: nearly all actives have a fitted effect of over 15% in size
In short: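 Wild-type CHO-K1 cells exposed to compounds for 17hr at 37 C, 5% CO2. Caspase-3/7 activity then measured by Caspase-Glo 3/7 luminescence after 30min at room temperature.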

[3] = biological target: Nuclear receptor subfamily 1 group I member 2 (Homo sapiens) (UniProt O75469); experiment: Human pregnane X receptor (PXR) small molecule agonists, qHTS assay (AID 1346982); note: nearly all actives have a fitted effect of over 35% in size; note: potency is the fitted concentration of half-maximal effect
In short: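 We seeded PXR-Luc HepG2 cells in assay medium containing 5% charcoal-stripped FBS, added compounds 5 hr later, incubated 24 hr, and read luminescence with ONE-Glo reagent.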

[4] = biological target: Acetylcholinesterase (Homo sapiens) (UniProt P22303); experiment: Acetylcholinesterase (AChE) small molecule antagonists: colormetric cell-based qHTS assay (AID 1347395; calls by dose curve; note: nearly all actives have a fitted effect of over 30% in size; note: potency is the fitted concentration of half-maximal effect)
In short: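 Endogenous AChE of human neuroblastoma SH-SY5Y cells was measured with an Ellman-type DTNB/acetylthiocholine mix. Compound pretreatment lasted 30 min at 37 C; substrate reaction ran 90 min at 37 C.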

[5] = biological target: Acetylcholinesterase (Homo sapiens) (UniProt P22303); experiment: Acetylcholinesterase (AChE) small molecule antagonists: fluorescence cell-based qHTS assay (AID 1347398; calls by dose curve; note: nearly all actives have a fitted effect of over 50% in size; note: potency is the fitted concentration of half-maximal effect); details: Potency: AChE activity
In short: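 Endogenous acetylcholinesterase of SH-SY5Y neuroblastoma cells is measured in situ. After overnight attachment and 30 min compound exposure, cells receive acetylthiocholine and Thiolite Green; fluorescence is read after 40 min at room temperature.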

[6] = biological target: Acetylcholinesterase (Homo sapiens) (UniProt P22303); experiment: Acetylcholinesterase (AChE) small molecule antagonists: enzyme-based qHTS assay with human liver microsomes (AID 1347399; calls by dose curve; note: nearly all actives have a fitted effect of over 60% in size); details: Potency: qHTS inhibition
In short: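 Recombinant human AChE (50 mU/mL in the enzyme mix) and human liver microsomes (0.25 mg/mL final) were preincubated with compound and NADPH (0.25 mg/mL final) for 30 min at 37 C. Acetylthiocholine/DTNB was then added; thiocholine was read colorimetrically after 10 min at room temperature.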

[7] = biological target: Cytochrome P450 2C19 (Homo sapiens) (UniProt P33261); experiment: Cytochrome P450 Family 2 Subfamily C Member 19 (CYP2C19) small molecule antagonists: luciferase reporter qHTS assay (AID 1671197); note: nearly all actives have a fitted effect of over 65% in size; note: potency is the fitted concentration of half-maximal effect
In short: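 Enzyme-substrate mix with proluciferin substrate (P450-Glo CYP2C19 system) preincubated with compounds 10 min at room temperature; NADPH regeneration solution added, 37C for 1 h; detection reagent stops reaction, luminescence read after 20 min. Ketoconazole positive control.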

[8] = biological target: Cytochrome P450 2C9 (Homo sapiens) (UniProt P11712); experiment: Cytochrome P450 Family 2 Subfamily C Member 9 (CYP2C9) small molecule antagonists: luciferase reporter qHTS assay (AID 1671198); note: nearly all actives have a fitted effect of over 50% in size; note: potency is the fitted concentration of half-maximal effect
In short: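 P450-Glo proluciferin substrate with CYP2C9 enzyme; 10 min RT preincubation, then NADPH regeneration 1 h at 37C; luciferin detection reagent 20 min RT, luminescence in relative luminescence units.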

[9] = biological target: Cytochrome P450 1A2 (Homo sapiens) (UniProt P05177); experiment: Cytochrome P450 Family 1 Subfamily A Member 2 (CYP1A2) small molecule antagonists: luciferase reporter qHTS assay (AID 1671199); note: nearly all actives have a fitted effect of over 50% in size; note: potency is the fitted concentration of half-maximal effect
In short: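 CYP1A2 turnover of a luminogenic substrate was quantified after 1 h with NADPH regeneration at room temperature. Furafylline served as positive control.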

[10] = biological target: Voltage-gated inwardly rectifying potassium channel KCNH2 (Homo sapiens) (UniProt Q12809); experiment: Human Ether-a-go-go-Related Gene (hERG) channel small molecule antagonists: fluorescence cell-based qHTS assay (AID 1671200); note: nearly all actives have a fitted effect of over 50% in size; note: potency is the fitted concentration of half-maximal effect
In short: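 Quantitative HTS in hERG-U2OS cells: thallium entry through the channel reports activity, read as continuous 480/540 nm fluorescence over 2 min after stimulus addition.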

[11] = biological target: Cytochrome P450 3A4 (Homo sapiens) (UniProt P08684); experiment: Cytochrome P450 Family 3 Subfamily A Member 4 (CYP3A4) small molecule antagonists: luciferase reporter qHTS assay (AID 1671201); note: nearly all actives have a fitted effect of over 50% in size; note: potency is the fitted concentration of half-maximal effect
In short: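 Inhibition of CYP3A4 is measured as loss of light: the enzyme converts a proluciferin substrate to luciferin, detected luminescently. Reaction ran 1 h at room temperature with NADPH regeneration after a 10 min compound preincubation.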

[12] = Caspase-3/7 induction in HepG2 cells by small molecules, qHTS cell viability counter screen (AID 1346981); note: nearly all actives have a fitted effect of over 30% in size; note: potency is the fitted concentration of half-maximal effect
In short: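 Multiplexed with the caspase-3/7 assay: HepG2 cells, 16 hr compound treatment, CellTiter-Fluor viability detection by fluorescence.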

[13] = biological target: Acetylcholinesterase (Homo sapiens) (UniProt P22303); experiment: Acetylcholinesterase (AChE) small molecule antagonists: enzyme-based qHTS assay (AID 1347397; calls by dose curve; note: nearly all actives have a fitted effect of over 55% in size; note: potency is the fitted concentration of half-maximal effect); details: Potency: AChE enzyme activity inhibition
In short: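 Enzyme inhibition was scored from DTNB-detected thiocholine formed by recombinant human AChE acting on acetylthiocholine. The 30 min compound preincubation and 10 min substrate reaction were both run at room temperature, with DMSO as vehicle control.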

[14] = biological target: Cytochrome P450 2D6 (Homo sapiens) (UniProt P10635); experiment: Cytochrome P450 Family 2 Subfamily D Member 6 (CYP2D6) small molecule antagonists: luciferase reporter qHTS assay (AID 1671196); note: nearly all actives have a fitted effect of over 50% in size; note: potency is the fitted concentration of half-maximal effect
In short: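 Luminescence (RLU), read 20 min after detection reagent, indicated CYP2D6 conversion of proluciferin to luciferin during a 1 h NADPH-dependent reaction at room temperature.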

Measured: Potency

Cytochrome P450 2C9 (Homo sapiens), sequence (P11712 whole entry, looked up): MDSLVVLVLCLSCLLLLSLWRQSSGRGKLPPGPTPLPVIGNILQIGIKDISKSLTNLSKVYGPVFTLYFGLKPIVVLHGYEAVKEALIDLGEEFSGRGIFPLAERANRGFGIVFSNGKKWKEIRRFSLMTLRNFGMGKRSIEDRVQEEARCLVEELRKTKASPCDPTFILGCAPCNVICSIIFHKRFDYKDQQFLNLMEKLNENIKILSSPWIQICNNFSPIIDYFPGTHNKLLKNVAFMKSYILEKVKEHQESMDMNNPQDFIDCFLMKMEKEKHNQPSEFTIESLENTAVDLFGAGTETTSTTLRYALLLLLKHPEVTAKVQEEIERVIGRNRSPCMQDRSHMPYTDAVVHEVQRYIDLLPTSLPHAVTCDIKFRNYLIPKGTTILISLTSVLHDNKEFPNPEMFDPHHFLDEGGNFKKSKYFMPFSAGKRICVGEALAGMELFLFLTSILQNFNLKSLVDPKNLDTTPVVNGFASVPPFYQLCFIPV
Cytochrome P450 2C19 (Homo sapiens), sequence (P33261 whole entry, looked up): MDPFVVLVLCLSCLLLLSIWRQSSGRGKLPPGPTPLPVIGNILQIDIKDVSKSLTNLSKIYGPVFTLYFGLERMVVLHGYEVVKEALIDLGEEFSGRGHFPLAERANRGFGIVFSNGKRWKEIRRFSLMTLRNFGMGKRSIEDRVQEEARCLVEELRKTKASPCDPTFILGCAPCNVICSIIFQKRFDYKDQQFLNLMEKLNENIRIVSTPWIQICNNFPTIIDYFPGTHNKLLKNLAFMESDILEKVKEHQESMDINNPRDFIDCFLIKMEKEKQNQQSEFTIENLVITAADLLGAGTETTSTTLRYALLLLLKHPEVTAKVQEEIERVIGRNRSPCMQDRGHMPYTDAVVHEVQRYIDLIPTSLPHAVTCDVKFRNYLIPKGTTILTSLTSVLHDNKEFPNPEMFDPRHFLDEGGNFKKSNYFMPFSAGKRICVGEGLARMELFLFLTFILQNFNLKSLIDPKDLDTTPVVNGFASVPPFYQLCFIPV
Cytochrome P450 1A2 (Homo sapiens), sequence (P05177 whole entry, looked up): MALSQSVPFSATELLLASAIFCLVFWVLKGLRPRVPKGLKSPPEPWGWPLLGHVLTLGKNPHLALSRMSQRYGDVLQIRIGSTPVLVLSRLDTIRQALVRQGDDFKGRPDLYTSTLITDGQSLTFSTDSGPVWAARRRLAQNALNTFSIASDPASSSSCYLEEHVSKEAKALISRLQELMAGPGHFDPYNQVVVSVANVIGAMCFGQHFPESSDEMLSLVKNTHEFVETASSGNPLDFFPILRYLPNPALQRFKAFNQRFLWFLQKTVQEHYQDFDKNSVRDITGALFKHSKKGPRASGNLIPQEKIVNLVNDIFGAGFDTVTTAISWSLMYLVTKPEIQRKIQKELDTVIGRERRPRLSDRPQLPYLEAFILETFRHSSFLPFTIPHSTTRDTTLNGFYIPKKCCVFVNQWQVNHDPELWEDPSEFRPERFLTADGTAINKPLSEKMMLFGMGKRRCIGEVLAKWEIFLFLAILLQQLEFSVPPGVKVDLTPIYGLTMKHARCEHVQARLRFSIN
Cytochrome P450 2D6 (Homo sapiens), sequence (P10635 whole entry, looked up): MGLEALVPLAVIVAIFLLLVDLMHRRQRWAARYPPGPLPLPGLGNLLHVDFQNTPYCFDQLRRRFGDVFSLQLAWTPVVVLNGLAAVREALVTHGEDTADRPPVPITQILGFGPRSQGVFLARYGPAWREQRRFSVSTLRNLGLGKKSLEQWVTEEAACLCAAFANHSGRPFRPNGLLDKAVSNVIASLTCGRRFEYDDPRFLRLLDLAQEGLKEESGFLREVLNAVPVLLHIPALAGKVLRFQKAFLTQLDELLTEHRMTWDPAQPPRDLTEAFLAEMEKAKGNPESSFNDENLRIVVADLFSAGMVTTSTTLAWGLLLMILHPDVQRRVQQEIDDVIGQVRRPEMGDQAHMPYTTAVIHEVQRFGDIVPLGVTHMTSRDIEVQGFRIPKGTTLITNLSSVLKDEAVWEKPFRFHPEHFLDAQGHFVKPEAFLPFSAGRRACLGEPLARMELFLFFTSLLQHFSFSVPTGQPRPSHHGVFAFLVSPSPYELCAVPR
Nuclear receptor subfamily 1 group I member 2 (Homo sapiens), sequence (O75469 whole entry, looked up): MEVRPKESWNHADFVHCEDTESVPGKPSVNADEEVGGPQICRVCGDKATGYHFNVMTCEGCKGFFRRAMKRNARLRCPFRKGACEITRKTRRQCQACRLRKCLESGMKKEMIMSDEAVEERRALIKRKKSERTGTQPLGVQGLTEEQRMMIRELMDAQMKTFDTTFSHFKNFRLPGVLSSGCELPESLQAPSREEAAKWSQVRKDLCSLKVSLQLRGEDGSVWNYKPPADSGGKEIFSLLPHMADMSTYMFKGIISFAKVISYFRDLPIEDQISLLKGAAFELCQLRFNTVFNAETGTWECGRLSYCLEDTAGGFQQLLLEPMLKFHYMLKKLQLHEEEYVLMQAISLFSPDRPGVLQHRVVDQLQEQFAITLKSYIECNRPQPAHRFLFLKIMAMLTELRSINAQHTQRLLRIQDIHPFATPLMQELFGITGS
Cytochrome P450 3A4 (Homo sapiens), sequence (P08684 whole entry, looked up): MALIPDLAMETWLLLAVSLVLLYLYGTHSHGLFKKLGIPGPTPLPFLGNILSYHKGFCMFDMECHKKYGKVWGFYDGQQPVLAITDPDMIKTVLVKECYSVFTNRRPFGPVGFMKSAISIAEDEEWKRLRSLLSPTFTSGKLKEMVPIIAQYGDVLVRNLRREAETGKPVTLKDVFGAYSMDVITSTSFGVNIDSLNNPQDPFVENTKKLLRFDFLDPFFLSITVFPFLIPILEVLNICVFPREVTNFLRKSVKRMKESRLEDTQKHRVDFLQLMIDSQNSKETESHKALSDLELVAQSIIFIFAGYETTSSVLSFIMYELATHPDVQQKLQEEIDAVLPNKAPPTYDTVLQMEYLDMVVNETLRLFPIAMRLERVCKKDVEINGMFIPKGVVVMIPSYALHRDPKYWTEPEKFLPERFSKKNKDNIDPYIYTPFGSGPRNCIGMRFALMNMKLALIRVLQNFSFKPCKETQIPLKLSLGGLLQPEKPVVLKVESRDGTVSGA
Voltage-gated inwardly rectifying potassium channel KCNH2 (Homo sapiens), sequence (Q12809 whole entry, looked up): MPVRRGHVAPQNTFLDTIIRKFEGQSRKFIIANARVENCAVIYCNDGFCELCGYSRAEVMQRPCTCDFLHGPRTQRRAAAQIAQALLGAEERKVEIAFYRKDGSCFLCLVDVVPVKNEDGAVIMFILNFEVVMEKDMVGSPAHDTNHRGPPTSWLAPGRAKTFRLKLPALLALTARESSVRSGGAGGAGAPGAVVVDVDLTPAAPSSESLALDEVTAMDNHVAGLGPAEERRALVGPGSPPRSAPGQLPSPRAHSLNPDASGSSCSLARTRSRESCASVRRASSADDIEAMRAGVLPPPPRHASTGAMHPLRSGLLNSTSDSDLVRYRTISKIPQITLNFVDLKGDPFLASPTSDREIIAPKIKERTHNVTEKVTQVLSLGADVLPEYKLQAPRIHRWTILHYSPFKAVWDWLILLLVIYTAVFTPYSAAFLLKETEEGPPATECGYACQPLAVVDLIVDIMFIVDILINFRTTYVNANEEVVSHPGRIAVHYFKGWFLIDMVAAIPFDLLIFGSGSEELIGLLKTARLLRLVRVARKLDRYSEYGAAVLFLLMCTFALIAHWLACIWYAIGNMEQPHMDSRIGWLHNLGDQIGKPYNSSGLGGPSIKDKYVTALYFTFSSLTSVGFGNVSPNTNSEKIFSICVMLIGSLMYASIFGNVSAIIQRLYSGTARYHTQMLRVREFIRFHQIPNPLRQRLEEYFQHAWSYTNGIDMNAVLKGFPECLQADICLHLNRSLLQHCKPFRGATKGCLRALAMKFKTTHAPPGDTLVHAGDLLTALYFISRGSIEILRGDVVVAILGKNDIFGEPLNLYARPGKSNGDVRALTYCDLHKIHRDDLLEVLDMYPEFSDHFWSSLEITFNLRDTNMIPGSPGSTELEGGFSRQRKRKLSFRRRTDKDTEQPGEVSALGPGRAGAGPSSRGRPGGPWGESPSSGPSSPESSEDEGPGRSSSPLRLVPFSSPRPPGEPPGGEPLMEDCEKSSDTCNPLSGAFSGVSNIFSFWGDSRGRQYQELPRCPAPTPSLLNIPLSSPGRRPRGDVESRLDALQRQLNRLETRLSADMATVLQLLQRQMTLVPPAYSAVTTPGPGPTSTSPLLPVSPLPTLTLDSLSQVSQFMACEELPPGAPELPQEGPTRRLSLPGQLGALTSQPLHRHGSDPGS
Acetylcholinesterase (Homo sapiens), sequence (P22303 whole entry, looked up): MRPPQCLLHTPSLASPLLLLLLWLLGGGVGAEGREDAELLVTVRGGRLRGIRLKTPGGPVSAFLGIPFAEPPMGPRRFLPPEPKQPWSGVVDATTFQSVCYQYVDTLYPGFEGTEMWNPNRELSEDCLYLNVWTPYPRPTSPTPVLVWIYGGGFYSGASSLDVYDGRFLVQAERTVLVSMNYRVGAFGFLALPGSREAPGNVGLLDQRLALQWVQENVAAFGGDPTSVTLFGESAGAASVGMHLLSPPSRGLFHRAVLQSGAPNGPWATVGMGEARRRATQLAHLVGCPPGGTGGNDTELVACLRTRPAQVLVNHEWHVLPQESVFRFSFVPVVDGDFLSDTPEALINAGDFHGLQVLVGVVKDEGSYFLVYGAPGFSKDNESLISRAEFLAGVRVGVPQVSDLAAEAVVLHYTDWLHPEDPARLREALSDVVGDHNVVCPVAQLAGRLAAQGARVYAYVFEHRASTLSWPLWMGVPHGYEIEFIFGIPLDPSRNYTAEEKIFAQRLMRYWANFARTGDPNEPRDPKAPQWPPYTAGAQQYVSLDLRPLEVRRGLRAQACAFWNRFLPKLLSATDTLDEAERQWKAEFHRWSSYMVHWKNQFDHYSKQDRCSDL

CC1=C2C[C@H]3[C@@H](CC=C4C[C@@H](O)CC[C@@]43C)[C@@H]2CC[C@]12O[C@@H]1C[C@H](C)CN[C@H]1[C@H]2C
inactive: [1] | [2] | [3] | [4] | [5] | [6] | [7] | [8] | [9] | [10] | [11]

C#CCC1=C(C)C(OC(=O)C2C(C=C(C)C)C2(C)C)CC1=O (centres undefined)
active: [3] 10.8 µM | [14] 39.7 µM | [7] 4.99 µM | [8] 12.5 µM | [9] 25 µM | [10] 43.4 µM | [11] 8.88 µM
inactive: [1] | [2] | [12] | [4] | [13] | [5] | [6]

CCCCCCCc1ccc(O)cc1
inactive: [2] | [4] | [5] | [6] | [11]
active: [3] 61.1 µM | [7] 20 µM | [8] 35.6 µM | [9] 35.6 µM

CC(C)(C)c1ccc(OP(=O)(Oc2ccccc2)Oc2ccccc2)cc1
inactive: [1] | [2] | [12] | [6] | [14] | [11]
active: [3] 13.8 µM | [4] 31.9 µM | [13] 22.6 µM | [7] 5.06 µM | [8] 5.06 µM | [9] 16 µM | [10] 15.6 µM

Clc1ccc(C(c2ccc(Cl)cc2)C(Cl)Cl)cc1
inactive: [1] | [12] | [4] | [13] | [6] | [11]
active: [3] 19.6 µM | [14] 64.3 µM | [7] 181 nM and 113 nM | [8] 5.11 µM and 6.33 µM | [10] 24.9 µM and 19.5 µM

CCO/N=C(\CC)C1=C(O)CC(c2c(C)cc(C)cc2C)CC1=O (centres undefined)
inactive: [1] | [2] | [12] | [4] | [13] | [5] | [6] | [10] | [11]
active: [3] 30.6 µM | [7] 5.03 µM | [8] 7.31 µM

O=[N+]([O-])c1cc(C(F)(F)F)c(Cl)c([N+](=O)[O-])c1Nc1ncc(C(F)(F)F)cc1Cl
inactive: [1] | [4] | [13] | [5] | [6]
active: [12] 54.5 µM | [3] 8.63 µM | [7] 12.6 µM | [11] 20 µM

Clc1ccc(C(Cl)(Cl)Cl)cc1Cl
inactive: [2] | [4] | [6] | [14] | [8] | [10]
active: [3] 30 µM

COP(=S)(OC)Oc1ccc([N+](=O)[O-])c(C)c1
active: [4] 35.6 µM | [5] 50.2 µM | [14] 25.2 µM | [7] 0.399 µM | [8] 7.1 µM | [9] 1.12 µM | [11] 7.1 µM
inactive: [1] | [2] | [12] | [3] | [6] | [10]

Oc1cccc(Cl)c1Cl
inactive: [1] | [2] | [12] | [3] | [4] | [13] | [5] | [6] | [10] | [11]
active: [14] 56.6 µM | [7] 80 µM

c1ccc(N=NNc2ccccc2)cc1
active: [12] 28.3 µM | [3] 31.7 µM and 30.6 µM | [14] 65.4 µM and 63.3 µM | [7] 23.2 µM and 50.2 µM | [8] 26 µM and 31.7 µM | [9] 13.1 µM and 15.9 µM | [11] 26 µM
inactive: [1] | [2] | [4] | [13] | [5] | [6]
